{"source": "the supplement of paper PMC11060735", "note": "About 50 (3%) of roughly 1,800 compounds showed activity. This is one part of a sample in which actives are shown more often than they occur."}
{"test_system": "mouse p16Ink4a+/- lung fibroblasts (INKBRITE, bleomycin-injured)", "assay": "percentage of GFP+ (p16Ink4a+) fibroblasts among all cells in well; higher = less depletion of p16Ink4a+ cells, active = 20 or less", "conditions": "1 µM; 3 days"}
{"smiles": "CO[C@H]1CCC(O[C@H]2C[C@H]([C@]3(C)CC[C@]4(C[C@H](O)[C@@H](C)[C@@H]([C@@H](C)/C=C(\\C)C(=O)[C@H](C)C[C@H](C)C(=O)O)O4)O3)O[C@]3(O[C@@H]([C@H]4O[C@@](O)(CO)[C@H](C)C[C@@H]4C)C[C@@H]3C)[C@@H]2C)O[C@@H]1C", "note": "(stereo not given in full) [Nanchangmycin]", "percentage of GFP+": "18.5% (active)"}
{"smiles": "C=CC[C@]1(O)CC[C@H]2[C@@H]3CCC4=CC(=O)CCC4=C3C=C[C@@]21C", "note": "[Altrenogest]", "percentage of GFP+": "48.5% (inactive)"}
{"smiles": "CCC1=C[C@@H]2CN3CCc4c([nH]c5ccccc45)[C@@](C(=O)OC)(C2)[C@@H]13", "note": "[Catharanthine]", "percentage of GFP+": "47.9% (inactive)"}
{"smiles": "O=P1(NCCCl)OCCCN1CCCl", "note": "(stereo not given) [Ifosfamide]", "percentage of GFP+": "45.7% (inactive)"}
{"smiles": "C[C@](O)(COc1ccc(C#N)cc1)C(=O)Nc1ccc(C#N)c(C(F)(F)F)c1", "percentage of GFP+": "43.3% (inactive)"}
{"smiles": "CC[C@@H]1[C@@H](C)O[C@@](O)([C@@H](C)[C@H](O)[C@H](C)[C@H]2OC(=O)/C=C/C=C/[C@H](C)[C@H]([C@@H](C)[C@@H](O)[C@H](C)[C@@]3(O)C[C@@H](O[C@H]4C[C@H](O)[C@H](O)[C@H](C)O4)[C@H](CC)[C@@H](C)O3)OC(=O)/C=C/C=C/[C@H]2C)C[C@H]1O[C@H]1C[C@H](O)[C@H](O)[C@H](C)O1", "note": "[Elaiophylin]", "percentage of GFP+": "11.1% (active)"}
{"smiles": "Cc1cc(C(=O)CN2CCCC2)c(C)n1-c1ccc(F)cc1", "percentage of GFP+": "51.3% (inactive)"}
{"smiles": "CCC1(C)CC(=O)NC(=O)C1", "note": "[Bemegride]", "percentage of GFP+": "48.1% (inactive)"}
{"smiles": "CN1c2ccccc2C(NCCCCCCC(=O)O)c2ccc(Cl)cc2S1(=O)=O", "note": "(stereo not given) [Tianeptine]", "percentage of GFP+": "29.5% (inactive)"}
{"smiles": "O=[N+]([O-])c1ncc[nH]1", "note": "[Azomycin]", "percentage of GFP+": "43.5% (inactive)"}
{"smiles": "CN1CCC(c2c[nH]c3ccc(O)cc23)CC1", "percentage of GFP+": "45.6% (inactive)"}
{"smiles": "CC(C)[C@]12O[C@H]1[C@@H]1O[C@]13[C@]1(O[C@H]1C[C@H]1C4=C(CC[C@@]13C)C(=O)OC4)[C@@H]2O", "note": "[Triptolide]", "percentage of GFP+": "4.17% (active)"}
{"smiles": "CCCN1C[C@H](CSC)C[C@@H]2c3cccc4[nH]cc(c34)C[C@H]21", "note": "[Pergolide]", "percentage of GFP+": "54.5% (inactive)"}
{"smiles": "Cc1ccccc1-n1c(Cn2ncc3c(N)ncnc32)nc2cccc(C)c2c1=O", "percentage of GFP+": "38.7% (inactive)"}
{"smiles": "CN1CCN(c2nc3ccccc3nc2Cl)CC1", "percentage of GFP+": "42.1% (inactive)"}
